Results: PubChem BioAssay
Calls of active or inactive are those of the source.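 Rule for the calls, unless noted: active = visually confirmed hit in the image check and inhibition above 20%; inconclusive = visually confirmed hit but inhibition not above 20%; inactive = no visual hit in the image check.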

Assays:
[1] = inhibitors of TNFa-induced NFkB p65 translocation, primary screen, imaging, HUVEC, MLSMR starter and 10KST1 sets (AID 438;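 active = inhibition above 20% together with a positive visual image hit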;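 note: compound added about 3h40 before a 20 min TNFalpha stimulation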;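 for inhibition: signal is the nuclear over cytoplasmic p65 intensity ratio per well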); conditions: HUVEC TNFa-induced p65 nuclear translocation; cell count: measured here: nuclei count (cytotoxicity indicator), at 2.08 µM; inhibition: at 2 µM, stronger effect = higher value, 0% TNFa-plus-vehicle, 100% no-TNFa wells
[2] = inhibitors of mutant huntingtin aggregation, primary screen, imaging, exon1htt(103Q)mCFP cells, high-content imaging (AID 483;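 active = visual image review flags a hit and inhibition of aggregation exceeds 20%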;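 note: compound exposure lasted 3 days before fixation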;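 for nuclei count: percent of the per-plate median nuclei count of sample wells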); conditions: exon1htt(103Q)mCFP cell line, aggregate imaging, at 2 µM; inhibition of aggregation: stronger effect = higher value; nuclei count: measured here: cell count, toxicity
[3] = inhibitors of E-selectin induction by TNFa, primary screen, imaging, HUVEC, immunofluorescence, MLSMR starter and 10KST1 sets (AID 487); conditions: HUVEC TNFalpha-induced E-selectin immunofluorescence imaging, at 2 µM; inhibition: stronger effect = higher value; nuclei count: measured here: cell number, toxicity;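 for inhibition: signal is fraction of cell area covered by stained E-selectin grains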;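 for nuclei count: 100% = median nuclei count of all wells on the same plate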
[4] = target: Voltage-gated potassium channel subunit beta-2 (Rattus norvegicus) (UniProt P62483); assay: KvBeta enzyme negative modulators, primary screen, biochemical, NADPH fluorescence (AID 622;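 active = fluorescence slope higher than the sample average by over 3 SD, cut at about -0.22 in these data, passing the limit was not always enough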;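 note: slope of raw intensity against log time taken from 70 to 1610 s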); conditions: recombinant KvBeta, 4-cyanobenzaldehyde reduction, at 10 µM, stronger effect = higher value
[5] = target: Voltage-gated potassium channel subunit beta-2 (Rattus norvegicus) (UniProt P62483); assay: KvBeta positive modulators, primary screen, biochemical, NADPH fluorescence (AID 623;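 active = NADPH fluorescence slope more negative than the mean of all samples by about 3 SD, 99.7% confidence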;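 note: fluorescence intensity change per second fitted from 20 to 320 s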); conditions: Recombinant KvBeta, NADPH fluorescence decrease slope, 10 min; at 10 µM; stronger effect = lower value
[6] = target: Alpha-2C adrenergic receptor (Homo sapiens) (UniProt P18825); assay: modulators of alpha2C/GIRK thallium flux, primary screen, cell-based, HEK293 alpha2C/GIRK1/2 (AID 624;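 active = fluorescence slope after compound addition differing from the mean of all screened samples at 99.7% confidence, in either direction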;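 note: slope of fluorescence ratio to pre-addition baseline per second over 15 to 24 s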); conditions: thallium flux BTC fluorescence, at 10 µM, actives lie on both sides
[7] = inhibitors of Sendai virus-induced IRF3 signaling, primary screen, TLR/RLR signaling modifier project, cell-based, Sendai virus stimulus, luciferase, 10K MLSCN set (AID 602276;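 active = inhibition at or above 50% at 10 µM; inactive = inhibition below 50%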;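 note: firefly luciferase from ISG56 promoter only with Renilla not read in this screen; 0% = Sendai virus plus DMSO and 100% = medium plus DMSO without virus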); conditions: HEK293 RL24 IRF3 luciferase reporter, at 10 µM, stronger effect = higher value
[8] = inhibitors of poly I:C-induced TLR3 signaling, primary screen, cell-based, poly I:C stimulus, luciferase, 10K MLSCN set (AID 602277;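 active = inhibition of the reporter signal at or above 50%; inactive = inhibition below 50%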); conditions: HEK293-TLR3 RL24 IRF3 luciferase reporter, at 10 µM, stronger effect = higher value

Voltage-gated potassium channel subunit beta-2 (Rattus norvegicus), sequence (P62483 whole entry, looked up): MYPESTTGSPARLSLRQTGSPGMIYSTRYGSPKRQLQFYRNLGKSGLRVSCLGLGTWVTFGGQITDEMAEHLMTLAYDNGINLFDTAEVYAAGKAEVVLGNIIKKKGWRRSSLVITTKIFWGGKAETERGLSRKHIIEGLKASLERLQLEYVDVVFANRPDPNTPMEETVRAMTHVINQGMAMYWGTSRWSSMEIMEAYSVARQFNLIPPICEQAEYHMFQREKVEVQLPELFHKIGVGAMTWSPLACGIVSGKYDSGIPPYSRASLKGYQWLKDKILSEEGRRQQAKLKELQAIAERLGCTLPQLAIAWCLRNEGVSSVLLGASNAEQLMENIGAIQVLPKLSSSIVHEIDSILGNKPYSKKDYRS
Alpha-2C adrenergic receptor (Homo sapiens), sequence (P18825 whole entry, looked up): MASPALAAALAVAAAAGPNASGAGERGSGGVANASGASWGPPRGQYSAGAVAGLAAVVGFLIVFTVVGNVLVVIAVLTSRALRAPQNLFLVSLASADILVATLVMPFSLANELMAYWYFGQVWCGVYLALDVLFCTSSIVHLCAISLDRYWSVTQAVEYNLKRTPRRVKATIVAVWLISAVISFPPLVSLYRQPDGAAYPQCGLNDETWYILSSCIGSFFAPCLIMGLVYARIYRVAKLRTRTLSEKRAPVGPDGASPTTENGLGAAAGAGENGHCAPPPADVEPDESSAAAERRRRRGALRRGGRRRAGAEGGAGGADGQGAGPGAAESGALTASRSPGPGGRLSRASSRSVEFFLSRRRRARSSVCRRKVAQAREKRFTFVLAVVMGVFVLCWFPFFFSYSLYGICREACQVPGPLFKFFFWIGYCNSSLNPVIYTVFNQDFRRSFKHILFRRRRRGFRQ

| SMILES | cell count [1] | inhibition [1] | inhibition of aggregation [2] | nuclei count [2] | inhibition [3] | nuclei count [3] | fluorescence slope [4] | NADPH fluorescence slope [5] | slope [6] | inhibition [7] | inhibition [8] |
| --- | --- | --- | --- | --- | --- | --- | --- | --- | --- | --- | --- |
| COc1ccc(S(=O)(=O)Nc2ccc(S(=O)(=O)N3CCCCC3)cc2)cc1OC | 444 | -4.8% (inactive) | -3.5% (inactive) | 110% | -34.6% (inactive) | 99.1% | -0.459 (inactive) | -4.3e-05 (inactive) | 0.00325 (inactive) | 5.56% (inactive) | 29.1% (inactive) |
| Cc1ccccc1Cn1c(=O)c2c(nc3n2CCCN3Cc2ccccc2)n(C)c1=O | 348 | 7.4% (inactive) | 7.4% (inactive) | 97.8% | -25.1% (inactive) | 120% | -0.478 (inactive) | -7.4e-06 (inactive) | 0.00418 (inactive) | 22.9% (inactive) | 19.5% (inactive) |
| O=C(CSc1nc(O)cc(=O)n1-c1ccccc1)N1CCCCC1 | 635 | -8.1% (inactive) | -16.4% (inactive) | 103% | -85.5% (inactive) | 109% | -0.536 (inactive) | -5.1e-05 (inactive) | 0.00543 (inactive) | 12.3% (inactive) | 21% (inactive) |
| CC(Oc1ccccc1)C(=O)NC1CCN(Cc2ccccc2)CC1 (stereo not drawn) | 705 | -5.2% (inactive) | 2.1% (inactive) | 108% | 0.4% (inactive) | 103% | -0.418 (inactive) | -1.8e-05 (inactive) | 0.00578 (inactive) | 11.2% (inactive) | 21.3% (inactive) |
| Cc1ccc(S(=O)(=O)C2(C(=O)NC3CCCC3)CC2)cc1 | 463 | -4.2% (inactive) | -10.8% (inactive) | 110% | -58.4% (inactive) | 115% | -0.602 (inactive) | 1.6e-05 (inactive) | 0.00643 (inactive) | 13.7% (inactive) | 36.5% (inactive) |
| COCc1cc(C)nc(Nc2ccc(C)cc2C)c1C#N | 635 | -12.3% (inactive) | -34.1% (inactive) | 113% | 24.1% (inactive) | 120% | -0.461 (inactive) | 5.1e-08 (inactive) | 0.00615 (inactive) | -5.46% (inactive) | 12.7% (inactive) |
| COc1ccc(C(=O)OCC(=O)NCc2ccco2)cc1OC | 573 | -18.9% (inactive) | -1.1% (inactive) | 107% | -12.3% (inactive) | 121% | -0.467 (inactive) | -7.7e-05 (inactive) | 0.00497 (inactive) | 17.6% (inactive) | 27.6% (inactive) |
| N#CC1=C(N)N(c2ccccc2)C(c2ccco2)C1(C#N)C#N (stereo not drawn) | 322 | 2% (inactive) | -3.9% (inactive) | 103% | 3.9% (inactive) | 107% | -0.427 (inactive) | -1.7e-05 (inactive) | 0.00559 (inactive) | 1.35% (inactive) | 9.78% (inactive) |
| COc1ccc(C(=O)NCc2nc3ccccc3[nH]2)cc1OC | 679 | -0.5% (inactive) | 6.6% (inactive) | 82.2% | -7.5% (inactive) | 112% | -0.582 (inactive) | 3.9e-06 (inactive) | 0.0061 (inactive) | -1.85% (inactive) | 25% (inactive) |
| COc1ccccc1S(=O)(=O)Cc1ccc(C(=O)N2CCOCC2)o1 | 528 | -7.1% (inactive) | 29% (inactive) | 86.6% | -67.1% (inactive) | 107% | -0.428 (inactive) | -5.8e-05 (inactive) | 0.00635 (inactive) | 1.72% (inactive) | 33.5% (inactive) |
| Cc1nc2oc3c(NCc4ccccn4)ncnc3c2c2c1COC(C)(C)C2 | 366 | -2.9% (inactive) | 2.7% (inactive) | 78.1% | -75.4% (inactive) | 117% | -0.431 (inactive) | -4.2e-06 (inactive) | 0.00661 (inactive) | 9.92% (inactive) | 12.7% (inactive) |
| CCOC(=O)c1cc2ccc(OC)c(OC)c2c(=O)s1 | 452 | 4.9% (inactive) | -3.4% (inactive) | 102% | 36.3% (inactive) | 108% | -0.396 (inactive) | -2.4e-05 (inactive) | 0.00363 (inactive) | -11.9% (inactive) | -12.5% (inactive) |
| Cn1c(=N)c(S(=O)(=O)c2ccccc2)cc2c(=O)n3ccccc3nc21 | 442 | -5.1% (inactive) | -1.9% (inactive) | 114% | -85.8% (inactive) | 235% | -0.517 (inactive) | -9.2e-06 (inactive) | 0.00488 (inactive) | -14.3% (inactive) | -10.5% (inactive) |
